Source: PubChem BioAssay
Hits are enriched below; roughly 1.2% of the tested compounds scored in any of these assays.
Avidin bead fluor = avidin bead compound fluorescence profile; AID 1775; fluorescence (KMESF) at 10 µM; hit rate 0.38% among 220,000; Avidin beads, compound fluorescence 488/530 nm, flow cytometry; stronger effect = higher value; in the data active = fluorescence above about 47
RGS7-Gao = human RGS7-Galphao interaction regulation; P09471; Multiplexed bead flow cytometry, RGS7-Galphao binding; actives lie on both sides; binding response (% of control), % at 10 µM; hit rate 0.35% among 220,000; AID 1439; in the data active = binding response below about 49% or above about 150%; inconclusive = no clear call, values can overlap the other calls; inactive = in between;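 note: fluorescent Galphao held in activated GDP-AlF4 state binding bead-coupled RGS7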
Target sequence (P09471 whole entry, looked up): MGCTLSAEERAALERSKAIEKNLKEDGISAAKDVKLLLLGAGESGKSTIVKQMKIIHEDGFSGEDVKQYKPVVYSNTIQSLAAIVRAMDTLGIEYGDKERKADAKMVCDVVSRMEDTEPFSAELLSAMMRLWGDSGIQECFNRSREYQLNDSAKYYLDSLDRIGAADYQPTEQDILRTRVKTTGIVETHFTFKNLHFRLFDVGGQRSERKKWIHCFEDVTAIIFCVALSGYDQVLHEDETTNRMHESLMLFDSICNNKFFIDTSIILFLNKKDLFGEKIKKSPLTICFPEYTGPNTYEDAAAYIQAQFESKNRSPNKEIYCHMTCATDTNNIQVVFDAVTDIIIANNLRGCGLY
RGS4-Gao reg = human RGS4-Galphao interaction regulation | P09471 | Multiplexed bead flow cytometry, RGS4-Galphao binding; actives lie on both sides | binding response (% of control), % at 10 µM | hit rate 0.33% among 220,000 | AID 1415; in the data active = binding response below about 49% or above about 150%; inactive = in between;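 note: fluorescent Galphao activated with aluminum fluoride binding bead-coupled RGS4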
RGS8-Gao = regulators of human RGS8-Galphao interaction; P09471; response (percent of control binding), % at 10 µM; hit rate 0.34% among 220,000; multiplexed bead flow cytometry, RGS8-Galphao binding; actives lie on both sides; in the data active = response below about 60% or above about 140%; inactive = in between;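 note: Galphao activated as the GDP aluminium fluoride complex binding bead-coupled RGS8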
GSH bead fluor = GSH bead compound fluorescence profile; GSH beads flow cytometry, compound fluorescence 488/530 nm; stronger effect = higher value; fluorescence (KMESF) at 10 µM; hit rate 0.25% among 190,000; AID 1776; in the data active = fluorescence above about 89;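 note: glutathione beads carrying GST-tagged Bcl family fusion proteins plus one bare bead set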
RGS16-Gao HTS = regulators of human RGS16-Galphao interaction. bead-based flow cytometry RGS16-Galphao binding, fluorescence; actives lie on both sides. binding response (% of control), % at 10 µM. AID 1441. hit rate 0.38% among 220,000. O15492+P09471;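 note: Galphao activated by GDP with aluminum fluoride before binding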
Target sequence (O15492 whole entry, looked up): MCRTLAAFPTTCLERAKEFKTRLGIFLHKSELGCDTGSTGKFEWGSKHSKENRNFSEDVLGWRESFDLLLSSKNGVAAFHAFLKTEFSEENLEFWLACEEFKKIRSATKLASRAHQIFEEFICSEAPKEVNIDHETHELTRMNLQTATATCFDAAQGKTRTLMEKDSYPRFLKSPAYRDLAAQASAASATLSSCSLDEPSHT
Target sequence (P09471 whole entry, looked up): as the sequence (P09471 whole entry, looked up) above
RGS-Gao = modulates binding between human RGS4 and Galphao; shares compounds with RGS16-Gao HTS; multiplexed bead flow cytometry, RGS–Galpha-o binding; RGS4–Galpha-o binding response, % at 10 µM; hit rate 99% among 1,600; AID 1504;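 note: fluorescently labeled Galpha-o bound to GDP with aluminium fluoride binding biotinylated RGS beads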
Biotin-avidin = counter-screen: compounds disrupting biotin binding to avidin beads. shares compounds with RGS16-Gao HTS. streptavidin beads, fluorescein-biotin binding, flow cytometry. inhibition, % at 10 µM. 1,700 tested, under 10 active. AID 1783;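 active = inhibition above 50%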;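 note: median green fluorescence of gated singlet beads compared with DMSO control wells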
RGS8-Gao confirm = confirmation of regulators of human RGS8-Galphao interaction; binding response (% of control), % at 10 µM; bead-based flow cytometry RGS8-Galphao binding, fluorescence; actives lie on both sides; hit rate 3% among 1,700; AID 1836; shares compounds with RGS16-Gao HTS; in the data active = binding response below about 72% or above about 130%; inactive = in between;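 note: Galphao activated as GDP AlF4 complex before binding bead RGS8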
RGS7-Gao single = RGS7-Galphao interaction regulation, single point confirmation; shares compounds with RGS16-Gao HTS; hit rate 7.8% among 1,700; bead-based flow cytometry RGS7-Galphao binding; actives lie on both sides; response (percent of control binding), % at 10 µM; AID 1837; in the data active = response below about 75% or above about 130%; inactive = in between;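 note: fluorescent Galphao activated with GDP and aluminum fluoride binding bead-coupled RGS7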
RGS16-Gao single = RGS16-Galphao interaction regulation, single point confirmation; shares compounds with RGS16-Gao HTS; bead-based flow cytometry, RGS16-Galphao binding; actives lie on both sides; response (% of control binding), % at 10 µM; hit rate 4% among 1,700; AID 1838; in the data active = response below about 74% or above about 130%; inactive = in between;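 note: Galphao activated as the GDP aluminium fluoride complex binding bead-coupled RGS16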
RGS4-Gao single = confirmation of regulators of human RGS4-Galphao interaction; binding response (% of control), % at 10 µM; RGS4-Galphao binding, multiplexed bead flow cytometry; actives lie on both sides; hit rate 4% among 1,700; shares compounds with RGS16-Gao HTS; in the data active = binding response below about 74% or above about 130%; inactive = in between
RGS19-Gao single = confirmation of regulators of human RGS19-Galphao interaction; hit rate 5% among 1,700; response (percent of control binding), % at 10 µM; bead-based flow cytometry RGS19-Galphao binding; actives lie on both sides; shares compounds with RGS16-Gao HTS; AID 1841; in the data active = response below about 50% or above about 160%; inactive = in between
Each line names hits and unclear results; the compound was inactive in the other large screens (follow-up assays come after a bar, where shown); [ ] = another dose, or the depositor's remark. Unless noted, the rule behind the calls is not given here.

CCCCOCCCNC1=NCCCCC1	RGS16-Gao HTS -11 | RGS-Gao 87
O=C1NC(=O)/C(=C/c2cccc(O)c2)N1	none (no result: Avidin bead fluor, RGS7-Gao, RGS4-Gao reg, RGS8-Gao, GSH bead fluor, RGS16-Gao HTS) | Biotin-avidin inactive | RGS8-Gao confirm inactive | RGS7-Gao single inactive | RGS16-Gao single inactive | RGS4-Gao single inactive | RGS19-Gao single inactive
CN(C)C=Nc1ncc2c([nH]c3ccccc32)c1C#N	none
CCOC(=O)c1c(NC(=O)COC)sc(C(C)=O)c1C	none
Cn1c(=O)c2[nH]c(N3CCN(c4ccccc4)CC3)nc2n(C)c1=O	none
NS(=O)(=O)c1ccc(N/N=C/c2ccc(O)c(O)c2O)c([N+](=O)[O-])c1	RGS7-Gao inconclusive, RGS8-Gao 39, RGS16-Gao HTS 20 (no result: GSH bead fluor) | RGS-Gao 69 | Biotin-avidin inactive | RGS8-Gao confirm 43 | RGS7-Gao single 35 | RGS16-Gao single 42 | RGS4-Gao single 71 | RGS19-Gao single -0.4
COc1ccccc1-c1nn2c(-c3ccco3)nnc2s1	none
O=C1C(=O)N(Cc2ccccc2)C(=O)N1CCOc1ccccc1	RGS8-Gao 58 | RGS-Gao 56 | Biotin-avidin inactive | RGS8-Gao confirm inactive | RGS7-Gao single inactive | RGS16-Gao single inactive | RGS4-Gao single inactive | RGS19-Gao single inactive
CSc1ccccc1NC(=O)C1C2CCC(C2)C1C(=O)O (stereo unspecified)	RGS7-Gao 33.0, RGS4-Gao reg 24.1, RGS8-Gao 39.8, RGS16-Gao HTS 21.0 | Biotin-avidin inactive | RGS8-Gao confirm inactive | RGS7-Gao single inactive | RGS16-Gao single inactive | RGS4-Gao single inactive | RGS19-Gao single inactive
CC(=Nc1ccccc1)Nc1ccccc1	RGS8-Gao 159[activator] (no result: RGS16-Gao HTS) | RGS-Gao 144 | Biotin-avidin inactive | RGS8-Gao confirm inactive | RGS7-Gao single inactive | RGS16-Gao single inactive | RGS4-Gao single inactive | RGS19-Gao single inactive
Cc1ccc(N/C(N)=N/c2nc(C)cc(N3CCCCC3)n2)c(C)c1	RGS7-Gao inconclusive
Cc1onc(-c2ccccc2)c1C(=O)OCC(=O)Nc1ccc2c(c1)OCO2	none
Cc1nc2ncnn2c(N2CCN(C(c3ccccc3)c3ccccc3)CC2)c1C	none
Oc1cc2c(cc1O)C1c3ccc(O)c(O)c3OCC1(O)C2 (stereo unspecified)	RGS7-Gao 32, RGS8-Gao 19, RGS16-Gao HTS 3.4 | RGS-Gao 67
Cc1cccc(C(=O)NCC(=O)OCC(=O)N2CCc3ccccc32)c1	RGS7-Gao inconclusive
CCN(CC)S(=O)(=O)c1cccc(C(=O)N/N=C/c2ccc(O)c(O)c2O)c1	RGS7-Gao 31, RGS4-Gao reg 43, RGS8-Gao 51 | Biotin-avidin inactive | RGS8-Gao confirm 64 | RGS7-Gao single 61 | RGS16-Gao single 57 | RGS4-Gao single 63 | RGS19-Gao single 16
O=C1/C(=C/c2cccnc2)SC(=S)N1c1ccc(O)cc1	RGS7-Gao inconclusive (no result: GSH bead fluor)
CCCC[n+]1ccn(-c2nc3ccccc3nc2[N-]S(=O)(=O)c2ccccc2)c1	none (no result: Avidin bead fluor, RGS7-Gao) | Biotin-avidin inactive | RGS8-Gao confirm inactive | RGS7-Gao single inactive | RGS16-Gao single inactive | RGS4-Gao single inactive | RGS19-Gao single inactive
COc1ccccc1N1CCN(C(=O)CCCn2nc(C)c([N+](=O)[O-])c2C)CC1	none
O=C(NC1=NCCS1)c1sc2ccccc2c1Cl	none (no result: Avidin bead fluor, RGS7-Gao, RGS4-Gao reg, RGS8-Gao) | Biotin-avidin inactive | RGS8-Gao confirm inactive | RGS7-Gao single inactive | RGS16-Gao single inactive | RGS4-Gao single inactive | RGS19-Gao single inactive
CC(C)CCNC(=O)C(c1ccco1)N(Cc1ccc(F)cc1)C(=O)c1snc(C(N)=O)c1N (stereo unspecified)	none
O=C(O)COc1ccccc1/C=N/NC(=O)Cc1csc(Nc2cccc(C(F)(F)F)c2)n1	RGS7-Gao inconclusive, RGS4-Gao reg 38.8, RGS8-Gao 39.9 | Biotin-avidin inactive | RGS8-Gao confirm inactive | RGS7-Gao single inactive | RGS16-Gao single inactive | RGS4-Gao single inactive | RGS19-Gao single inactive
CN(C)c1ccc(/C=C2/NC(=O)NC2=O)cc1	Avidin bead fluor 113, RGS7-Gao 354[activator], RGS4-Gao reg 549[activator], RGS8-Gao 145[activator] | Biotin-avidin inactive | RGS8-Gao confirm inactive | RGS7-Gao single inactive | RGS16-Gao single inactive | RGS4-Gao single inactive | RGS19-Gao single inactive
CC1=C(C)CC(C(=O)Nc2cccc(Cl)c2)C(C(=O)O)C1 (stereo unspecified)	none
COc1ccc(NC(=S)N2CCNC(=O)C2CC(=O)Nc2cccc(Cl)c2C)cc1 (stereo unspecified)	RGS16-Gao HTS 9.7 | RGS-Gao 95 | Biotin-avidin inactive | RGS8-Gao confirm inactive | RGS7-Gao single inactive | RGS16-Gao single inactive | RGS4-Gao single inactive | RGS19-Gao single inactive
CC(C(=O)Nc1ccc([N+](=O)[O-])cc1)N1CCN(C/C=C/c2ccccc2)CC1 (stereo unspecified)	none
COc1ccc(C(=O)/C=C/c2ccc(OC(=O)c3cc(OC)c(OC)c(OC)c3)cc2)cc1	RGS8-Gao 159[activator] | RGS-Gao 120 | Biotin-avidin inactive | RGS8-Gao confirm inactive | RGS7-Gao single inactive | RGS16-Gao single inactive | RGS4-Gao single inactive | RGS19-Gao single inactive
CCN(CC)C(=O)CN1CCN(c2ncccn2)CC1	RGS8-Gao 142.0[activator] | RGS-Gao 120.2 | Biotin-avidin inactive | RGS8-Gao confirm inactive | RGS7-Gao single inactive | RGS16-Gao single inactive | RGS4-Gao single inactive | RGS19-Gao single inactive
CS(=O)(=O)N1CC(C(=O)O)Oc2ccc(CC(=O)O)cc21 (stereo unspecified)	none
